Source: PubChem (Broad Institute)
This excerpt belongs to a sample that is enriched for hits.
Tg IFNy HTS – inhibitors of Toxoplasma gondii growth with IFN-gamma; Toxoplasma gondii growth in IFN-gamma-treated host cells; active compounds read low; activity change, negative = inhibition, % (concentration not given with the values); hit rate 3.8% among 69,000; AID 1259416; in the data active = activity change below about -70%, passing the limit was not always enough;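 note: host cells are HeLa cells infected with Toxoplasma gondii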
* = called active by the depositor; i = inactive; ! = not confirmed by another sample.

SMILES | Tg IFNy HTS
CSc1sc(NC(=O)Nc2cccc(C(F)(F)F)c2)cc1C#N | -2.4
CCOC(=O)c1ccc2c(c1)N(Cc1nc(-c3cccc(C)c3)oc1C)C(=O)c1ccccc1S2 | -42.8
O=C(Cn1c(=O)ccc2cc(S(=O)(=O)N3CCCC3)ccc21)NCc1cccs1 | 49.4
Cc1ccccc1S(=O)(=O)N1C[C@H]2C[C@H](C(=O)NC3CCC3)[C@@H](C1)O2 | 1.1
Cc1ccc(N2CCO[C@H]3CN(C(=O)c4ccccn4)C[C@@H]32)nn1 | 1.4
CCc1ccc(S(=O)(=O)N2CCC3(CCCN(Cc4c(C)noc4C)C3)C2)cc1 (centres undefined) | -71.8*
C=CC(=O)Nc1ccc2ncnc(Nc3cccc(Br)c3)c2c1 | -44.6
Cc1ccc(NC(=O)CS(=O)CC(=O)Nc2ccc3c(c2)CCC3)cc1Cl (centres undefined) | -88.2*
OCc1ccccc1-c1ccc2oc(-c3cccnc3)nc2c1 | 172.7
COc1ccccc1CNC(=O)Cn1c(=O)ccc2cc(S(=O)(=O)N3CCC(C)CC3)ccc21 | -33.4
CCc1ccccc1NC(=O)N1CCc2nc(-c3ccc(OC)c(OC)c3)sc2C1 | 45.6
COc1ccc(S(=O)(=O)Nc2ccc3c(c2)C(=O)N([C@H](C)CO)C[C@@H](C)[C@@H](CN(C)S(=O)(=O)c2ccc(Cl)cc2)OCCCC[C@@H](C)O3)cc1 | -110.5*
COc1ccc(CN(C)C[C@@H]2OCCCC[C@H](C)Oc3ccc(NC(=O)C4CCCCC4)cc3C(=O)N([C@H](C)CO)C[C@H]2C)cc1 | -24.5
Cc1oc(-c2ccccc2)nc1Cn1ncc2onc(-c3ccc(F)cc3)c2c1=O | 45.1
Cc1ccc2c(c1)NC1(CCN(C(=O)CCc3ccccc3)CC1)c1cccn1-2 | 5.1
OCCN1CCN(CC/C=C2/c3ccccc3Sc3ccc(C(F)(F)F)cc32)CC1 | -77.2*
COC[C@@H]1CCC[C@]12CN(C(=O)c1cccs1)CCO2 | -9.9
COc1ccc(F)c(-c2nccn2CCCn2ccnc2)c1 | 4.9
Cc1c(CN(C)c2cc(N3CCCCC3)ncn2)cnn1C | 22.6
CC(=O)Nc1ccc(S(=O)(=O)N2CCC(O)(c3ccccn3)CC2)cc1 | 3.2
Fc1cccc(CSc2nc(NCc3ccc(Cl)cc3)c3ccccc3n2)c1 | 3.7
CCOc1ccc(CNC(=O)c2cncc(OC)c2)cc1 | -33.9
COc1c(O[C@@H]2O[C@H](CO)[C@@H](O)[C@H](O)[C@H]2O)cc2c(c1OC)-c1ccc(SC)c(=O)cc1[C@@H](NC(C)=O)CC2 | 12.0
O=c1[nH]nc(C(F)(F)F)n2cccc12 | -103.8*
Cc1nc(-c2cnccn2)sc1C(=O)Nc1ccc(N2CCOCC2)cc1 | 36.4
SMILES | Tg IFNy HTS
O=C(NC1CC1)C1CNCCN1C(=O)c1cccc2cnccc12 (centres undefined) | 11.3
COc1ccccc1-c1ccc2c(c1)O[C@H](CN(C)CC1CCOCC1)[C@@H](C)CN([C@H](C)CO)S2(=O)=O | -52.1
Cc1ccc(-c2nc3c(s2)CN(S(=O)(=O)c2ccc(C)c(C)c2)CC3)cc1 | -24.5
Cc1cnn(Cc2nc(-c3ccc(NC(=O)c4cccc(Cl)c4)cc3)oc2C)c1 | 52.9
CCCCN(C)C(=O)c1cc(-c2cnc(N3CCOCC3)nc2)cn1CC1CC1 | -67.0
COc1cccc(N(Cc2nc(-c3cccc(Cl)c3)oc2C)S(=O)(=O)c2ccccc2)c1 | -35.0
COc1ccccc1-c1nc(CN(c2ccccc2OC)S(=O)(=O)c2ccccc2C)c(C)o1 | -55.4
S=c1nc[nH]c2nc[nH]c12 | -70.5*
C[C@]12CC[C@@H]3c4ccc(O)cc4CC[C@H]3[C@@H]1CC[C@@H]2OC(=O)CCC(=O)O | 1.5
Cc1nnc(-c2ccccc2-c2cccc3ccnn23)s1 | -40.5
Cc1ccc(-c2ccccc2NC(=O)CS(=O)CC(=O)Nc2ccc(C)c(Cl)c2)o1 (centres undefined) | 33.1
Cc1ccc(-c2nc(CSc3nc4c(c(=O)[nH]3)CN(Cc3ccc(F)cc3)CC4)c(C)o2)cc1 | 5.0
Cc1ccc2occ(CN3CC4CCCN4C[C@H]3C)c(=O)c2c1 (some centres undefined) | 0.3
CN1[C@H]2CC[C@@H]1CN(C(=O)c1ccccc1N1CCS(=O)(=O)CC1)CC2 | 2.8
O=C(c1c(F)cccc1F)N1CCC2(CC1)Nc1ccc(Cl)cc1-n1cccc12 | 46.6
CO[C@@H]1CO[C@@]2(CCCN(C(=O)C3CC=CC3)C2)C1 | 1.7
O=C(Cn1ncc2c(N3CCN(c4ccccn4)CC3)ncnc21)Nc1cccc(Cl)c1 | -50.1
CCc1ccc(NC(=O)C(=O)NCCc2csc(-c3ccc(Cl)cc3)n2)cc1 | 68.6
O=C1C2C3C=CC(O3)C2C(=O)N1OCc1c(F)cccc1Cl (centres undefined) | 41.8
CC(=O)N1CCC2(CCOCC2COCC(=O)N(C)C)CC1 (centres undefined) | -0.2
CC(C)c1nnc(NC(=O)COc2ccc3c(c2)OCO3)s1 | -84.6*
C[C@H]1CCCCO[C@H](CN(C)S(=O)(=O)c2ccccc2)[C@@H](C)CN([C@@H](C)CO)C(=O)c2cc(NC(=O)Nc3ccc4c(c3)OCO4)ccc2O1 | -90.9*
CN(C)CCOCc1nnn2c1CN(S(=O)(=O)C1CC1)CCC2 | 2.7
Cc1cccc(S(=O)(=O)N2CCc3nc(-c4ccccc4)sc3C2)c1 | -9.2
C[C@H](CO)N1C[C@H](C)[C@@H](CN(C)C(=O)Nc2ccc(C(F)(F)F)cc2)OCCCC[C@H](C)Oc2ccc(NS(=O)(=O)c3cn(C)cn3)cc2C1=O | 143.5
SMILES | Tg IFNy HTS
Cc1ccc(S(=O)(=O)Nc2cc(C(C)(C)C)sc2C#N)cc1 | 1.2
O=C1NN=CC1CCCNC(=S)Nc1cccc(C(F)(F)F)c1 (centres undefined) | 13.5
CN(C)[C@@H]1C[C@@H](CO)N(C2CCC3(CCNCC3)CC2)C1 | 20.2
COc1ccc(CN(C)C[C@@H]2OCCCC[C@@H](C)Oc3ccc(NC(=O)C4CCCCC4)cc3C(=O)N([C@@H](C)CO)C[C@H]2C)cc1 | -3.2
Cc1nccn1CC1(O)CCN(C(=O)c2ccc(CN3CCCCC3)cc2)CC1 | -12.6
Cc1nc(-c2ccccn2)nc(N(C)c2ccccc2)c1Cl | -101.0*
COc1cccc(CNc2nc(-c3nnc(-c4ccc(C)cc4)o3)nc3ccccc23)c1 | -11.0
CSCC1CN(/N=C/c2ccc([N+](=O)[O-])o2)C(=O)O1 (centres undefined) | 13.9
O=S(=O)(c1ccccc1)N1CCN(CC(O)COc2ccc3ccccc3c2)CC1 (centres undefined) | -82.7*
N#CCNC(=O)c1ccc(-c2ccnc(Nc3ccc(N4CCOCC4)cc3)n2)cc1 | -80.4*
COc1ccc(-n2ccnc2-c2ccc(CO)o2)cc1OC | -2.9
O=c1[nH]cc(-c2ccc(Cl)cc2)cc1CNc1ccccc1OCCN1CCOCC1 | 343.7
COC(=O)c1c(NCc2ccc(F)cc2)c2cccc(Cl)c2[nH]c1=O | -87.7*
COC(=O)CSc1nnc(-c2ccccn2)o1 | 16.5
CCN(CC)CCCNC(=O)c1ccc(-c2nc(CN3CCN(c4ccccc4)CC3)c(C)o2)cc1 | -104.4*
COc1ccc(-n2c(=O)c(C(=O)Nc3ccccc3)c(O)c3cccnc32)cc1 | 146.2
Cc1ccc(NC(=O)c2c(O)c3ccccc3n(-c3ccccc3)c2=O)cc1F | 95.9
CN1CCCC(CCNC(=O)Cn2ccc(=O)c3ccccc32)C1 (centres undefined) | 1.5
COc1ccc(Cl)cc1C(=O)NCCc1ccc(C(=O)O)cc1 | 13.7
S=C(Nc1ccccc1)Nc1ccccn1 | 61.2
COCCN1CCC2(CC1)COCCN2Cc1csc(C)n1 | 2.1
CCc1ccc(-c2noc(-c3c(O)c4ccc(F)cc4n(CC)c3=O)n2)cc1 | -17.8
CCN1CCC2(CC1)OC(=O)C(C)=C2C(=O)NCCN1CCN(c2cccc(C)c2C)CC1 | -42.3
Fc1ccc(CSc2nc(Nc3ccc(F)cc3)c3ccccc3n2)cc1 | -39.6
Cc1ccc(NC(=O)N2CCC3(CC2)Nc2ccccc2-n2cccc23)c(Cl)c1 | 339.4
CN(C)CCOCc1cncc2c1CCN(C(=O)C1CCOCC1)C2 | 22.0
